This note sets out measurements from the supplement of paper PMC10681739.

In all, about 2,700 sequences were measured (“arbitrary fluorescence units”: median about 4,100, highest 2% from about 54,000 on). Only a selection was taken, and the highest values are over-represented in it overall.

The target of this experiment is T1, ETS1 (UniProt P14921).
T1 sequence: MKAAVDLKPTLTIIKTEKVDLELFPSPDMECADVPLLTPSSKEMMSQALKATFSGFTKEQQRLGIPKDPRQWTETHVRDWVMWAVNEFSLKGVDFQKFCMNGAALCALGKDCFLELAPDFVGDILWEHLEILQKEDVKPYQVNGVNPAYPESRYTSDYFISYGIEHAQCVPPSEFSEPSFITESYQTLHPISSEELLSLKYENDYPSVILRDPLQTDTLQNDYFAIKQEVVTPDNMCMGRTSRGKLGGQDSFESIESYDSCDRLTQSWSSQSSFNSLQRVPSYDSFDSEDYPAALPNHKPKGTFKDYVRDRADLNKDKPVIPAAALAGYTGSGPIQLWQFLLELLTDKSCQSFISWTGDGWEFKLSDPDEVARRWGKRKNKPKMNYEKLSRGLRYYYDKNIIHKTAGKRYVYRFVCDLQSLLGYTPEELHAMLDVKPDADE
The experiment can be described thus: ETS1 binding intensity (PBM fluorescence) (arbitrary fluorescence units); higher = stronger binding. The following applies: ETS1 concentration 10 nM. The method, then:
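gcPBM on wild-type 36-bp genomic probes with two neighbouring ETS1 sites (4-24 bp apart). Recombinant human ETS1 (10 nM) was detected with anti-ETS1 antibody fluorescence. Values are medians over 3 replicate spots. The probes sit in constant array flanks that are not printed.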
In the case of CACGGTGATTTCCTGTAAACAACAGGAAATGTACAG, the ETS1 binding intensity worked out at 22700.

The sequence TGCCACCACACCAGGATGCTTCCGTCTTTGAAGGCA came in with an ETS1 binding intensity of 1030.

The sequence TGACAAGAGCCGGAACCGTCACTTCCGGCGGCGCGG gave an ETS1 binding intensity of 24700.

Regarding GCCACCGCCCCTTCCGGGTCCGGAACGGCTCCAGCT, the ETS1 binding intensity came out at 7050.

As to GAGGCGCTTCCTCAGTTGGACTCCACTTCCTCTCCG, the ETS1 binding intensity is 4590.

Turning to AGCAGGAAGGACCTCAGTCCTCCAGTGCGGATGCTG, the ETS1 binding intensity came out at 207.

Regarding CGTCCTGACTTCCGGGGCGGGACGGAAGAGCGGGCG, the ETS1 binding intensity stood at 25800.

In turn, AACCACTTCCGGTGAGTAGCTTCTACTTCCGGAGAC gave an ETS1 binding intensity of 135000.

As for AAGACTTCTACTTCCGGAGACTTCCTCATGCCATGC, the ETS1 binding intensity was determined as 33400.

Turning to TGTTTACTTCCGGCTTTTCGCCTAATTCCGGCGGCC, the ETS1 binding intensity is 55000.

Regarding TGTGATTTTCCATCCTGCCATTTCCTGGCACCCAGA, the ETS1 binding intensity turned out to be 4620.

The sequence GCCGAGGACACTTCCGCGGGCGGAACCTGCCGGCAC had an ETS1 binding intensity of 5200.

GAGAACTTCCGGCTGCAGTACAACCATTTCCGGGCT came in with an ETS1 binding intensity of 68300.

Consider CGGGACAGGAAGTGTGGACAGGCTCCTTCCTGTTTG, for which the ETS1 binding intensity worked out at 15000.

On to ACCAGGGCTGCTTCCTCACATTTCCGGTCCTGAAAA, for which the ETS1 binding intensity came to 27700.

Sequence AGCCCAAGCGCGGAAGAGGGCGGAAGGAGAACCCCT returned an ETS1 binding intensity of 240.

Take CCGGCACTTCCGGCAGGCCAGGGCACTTCCGGGACC: the ETS1 binding intensity stood at 58000.

Take ATTTGAAGAGCCAGGAAGGAGGAAATGCAGAGTGCA: the ETS1 binding intensity is 287.

For GAGAGGCAGGAAGAGAGCAGAGCCGGAAGCACAAGG, the ETS1 binding intensity worked out at 2630.

TCATCTCTCCTGCAGGAAGGAAGTCCTGCCTCCCAC: the ETS1 binding intensity was 315.

CGCTGCTTCCGGGTCTCGGCAAGCACTTCCGGGGTG: the ETS1 binding intensity came out at 30400.

As for GTCACTTCCGGCAGCCGGAGGCAGCAGAGGAAGCCG, the ETS1 binding intensity came to 71500.

For the sequence GGATCAGGAAGTCACGACATGGCGACCATCCTGGCT, the ETS1 binding intensity worked out at 1720.

TCTACTTCCGGTTTGCCTGTGAATTCTTTCCTGGGC showed an ETS1 binding intensity of 153000.

With CACCACTTCCTGTTTCTGAGTCATCAGGAAGGTAAT, the ETS1 binding intensity is 58900.

In turn, AGTCACACAGGAAATGGAGCCAGGGGATGTGCTCAA had an ETS1 binding intensity of 14800.

In turn, TGTTATTGGACAACTTCCAGGAAAACATCCTCAAGA displayed an ETS1 binding intensity of 273.

Take CGCCATACCTGGCTTCCGCTTCCGGTGGCTTCTCGT: the ETS1 binding intensity amounted to 28200.

GTCACCACATCCTGAGGCTTCTCATTTCCTTTCTAC yielded an ETS1 binding intensity of 6290.

Take CCCTCCCCTTCCTGCCTGCCCTTCTTCCGGGGCACC: the ETS1 binding intensity was 8020.

As for CGGGCGGAAAGGGAGCTAGAGCATTCTGGGAAATGG, the ETS1 binding intensity amounted to 178.

GGACAGGGACCGGATGGGAGGGGAAGTCGATGCTTG displayed an ETS1 binding intensity of 3430.

Consider TGAGGCGGTTTCCTCGGCGCCTTTTCCGGCAGCGGC, for which the ETS1 binding intensity amounted to 1360.

TAGTTGTCCCTTCCTTAAGCACTTCCTGTTTGATCT: the ETS1 binding intensity was found to be 11900.

In turn, TTCCGACCGGAAGTGAGAAGAGGAGGAAGTTGGCTG displayed an ETS1 binding intensity of 64200.

In turn, GTAATACTTCGGGGAAATGCAGGATGCAGCTGCTGC gave an ETS1 binding intensity of 243.

GCCTTCAATTTCCGTAGGGAACCTTCCTCCCAGTGA had an ETS1 binding intensity of 6860.

AAAGCGCATTGCGGATGGCAATTCCGGTGCGTCATT: the ETS1 binding intensity was 732.

In turn, GACCGCAGGAAGGGACGCGGCCGCACTTCCGGCGAC gave an ETS1 binding intensity of 8620.

CTCGCAGGCTTCCCGGCTGCAACTTCCGGCGCATGC registered an ETS1 binding intensity of 14600.

Regarding CAGACTTCCGGGGTCGAGAACTACAACTTCCGACTT, the ETS1 binding intensity was determined as 61700.

Sequence AGCCCCACCATTTCCTGTGACTTCCTGGAGCCTGGC returned an ETS1 binding intensity of 25600.

GGACTTCCCAACTAGACAGACCAAATGAGGAAGTTG returned an ETS1 binding intensity of 880.

As to TGAAGGCTTCCGCCAAGGTGAGGGGCTTCCTCTGGG, the ETS1 binding intensity stood at 9460.

Consider CTCAACTTCCGGAGGCGGCAGACTTTTTCCGTCAAG, for which the ETS1 binding intensity was determined as 36700.

As for GGTCCGGAAGGGAGGAGAACACAAGCAGGATATAAC, the ETS1 binding intensity was determined as 860.

Take GGCAAAAACCCACATCCTCTTCCGCTGGCTCCACCT: the ETS1 binding intensity came to 8480.

CTGGGGGTCCGGATGCTTTGCGTTTCCCAGCAGTTG showed an ETS1 binding intensity of 1230.

In turn, TGGCGGAGGCGCCGGAAGTTTTCCGGCTTTCTGCTG came in with an ETS1 binding intensity of 4500.

CAACAGGAAATACATACCTGTCCTGAGAGGAAGCAC gave an ETS1 binding intensity of 7320.

Sequence CCTCAGGATGGCATCAGCCTGTGACCACTTCCTGTG gave an ETS1 binding intensity of 2200.

ATCACCAGCCTTCCTGTGGGACCGGAAAGGCAGTAG showed an ETS1 binding intensity of 2720.

With CCCACTTCCTGCCTCACCCTGAAGATCTTCCGGGCA, the ETS1 binding intensity amounted to 56900.

In turn, GTCACTTCCGGCGCCCGCCTACACGCACTTCCGTTC had an ETS1 binding intensity of 88200.

In turn, GGCCGCTTCCGAGCGCCGCCAACCGCTTCCGGGTTC gave an ETS1 binding intensity of 5250.

For TGCGCATTTCCGCTCCTTGCCGGTTTTCCGGACCTC, the ETS1 binding intensity was 36000.

With TGATTTCCGCTTTCTCCCCAGTGATTGCTTCCTTCA, the ETS1 binding intensity is 68300.

GGAGGAGGCGGAGGAAACCCGGAAAAGGGGCCGCGC returned an ETS1 binding intensity of 382.

Sequence ATTTTCGGTCTTCCGGTCAGCCGGAACCACTCACAC registered an ETS1 binding intensity of 29800.

The sequence AAGGGAATCTGGGAAATGTAGTTTCCTGCAATCCAG had an ETS1 binding intensity of 540.

With TGAATGCTGTCATTTCCGCTTCCGCCTCCTTCTTTC, the ETS1 binding intensity is 26500.

As for TGAGCGCCGTGCCTTCCGGGTTCCGCCCTCCTGGGT, the ETS1 binding intensity is 1430.
